Assay [1] in a line: qHTS assay to identify small molecule antagonists of the vitamin D receptor (VDR) signaling pathway - cell viability counter screen (AID 743225). Note: nearly all actives have a fitted effect of over 50% in size. In a few lines:
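Cells (VDR-UAS-bla HEK 293T) are plated, rested 4 h at 37C, dosed with compound and 3 nM final 1-alpha,25-dihydroxy vitamin D3, and incubated 16 h. Viability is taken from CellTiter-Glo luminescence in the reporter wells.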

Assay [2] in a line: qHTS assay to identify small molecule agonists of the NFkB signaling pathway (AID 1159509; active = well fitted curve in the direction sought with a large enough effect in the signal ratio in the repeat runs, not every such curve was filed as active; the % refers to the signal ratio; note: series mostly up to about 61 µM). In a few lines:
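After overnight attachment, reporter cells received test compounds, DMSO or positive controls and were incubated 5 hr at 37 C. FRET substrate was then added for 1.5 hr at room temperature before dual-emission fluorescence reading.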
Background: In qHTS, concentration-response curves come from the screen itself.

A short description of assay [3]: qHTS assay to identify small molecule agonists of the NFkB signaling pathway - cell viability counter screen (AID 1159515; calls by dose curve; note: series mostly up to about 61 µM; nearly all actives have a fitted effect of over 55% in size). In a few lines: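 Using the same wells as the NFkB reporter read, ME-180 NFkB-bla cells given compounds for 5 hr were assessed for viability via CellTiter-Glo, with luminescence taken after a 30 min room-temperature incubation.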
Assay [4] in a line: qHTS assay to identify small molecule agonists of the endoplasmic reticulum stress response signaling pathway (AID 1159516; active = well fitted activation curve with a large enough effect in the signal ratio in the repeat runs, not every such curve was filed as active; the % refers to the signal ratio). In a few lines:
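An ESRE-bla HeLa cell assay: compounds were pin-transferred from DMSO onto overnight-plated cells and left 5 hr at 37 C. Substrate was then loaded for 2 hr at room temperature before reading fluorescence at 460 nm and 530 nm.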

A short description of assay [5]: qHTS assay to identify small molecule agonists of the endoplasmic reticulum stress response signaling pathway - cell viability counter screen (AID 1159517; calls by dose curve;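 note: HeLa cells carrying an ER stress response element beta-lactamase reporter; series mostly up to about 61 µM; nearly all actives have a fitted effect of over 50% in size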). In a few lines: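 Luminescence readout: CellTiter-Glo, 30 min RT, same wells as the ESRE-bla reporter read. HeLa ESRE-bla, 1,500 cells/well, o/n 37 C; cpd 5 hr 37 C/5% CO2.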
A short description of assay [6]: qHTS assay to identify small molecule antagonists of the retinoid-related orphan receptor gamma (ROR-gamma) signaling pathway - cell viability counter screen (AID 1159520). Note: nearly all actives have a fitted effect of over 50% in size. In a few lines: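 Tet-on ROR gamma CHO cells (1,000/well) were plated 4 hr, given compounds in DMSO for 2 hr at 37 C, then induced with 1 uM final doxycycline for 16 hr. Viability was read as ATP by CellTiter-Glo luminescence after 30 min.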

In assay [7] the target is Nuclear receptor ROR-gamma (Homo sapiens) (UniProt P51449). Briefly: qHTS assay to identify small molecule antagonists of the retinoid-related orphan receptor gamma (ROR-gamma) signaling pathway (AID 1159521;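 note: CHO cells with doxycycline inducible ROR-gamma driving an RORE luciferase reporter; top concentration of the series differs between compounds; nearly all actives have a fitted effect of over 50% in size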). In a few lines: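 RORγ antagonism is scored from reduced reporter luminescence in Tet-on CHO cells. Induction used 1 uM final doxycycline hyclate for 16 h at 37 C, following a 2 h compound exposure.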

A short description of assay [8]: qHTS assay to identify small molecule agonists of the AP-1 signaling pathway - cell viability counter screen (AID 1159525; calls by dose curve; note: nearly all actives have a fitted effect of over 55% in size). In a few lines:
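ME-180 AP-1-bla, 2500 cells/well, Opti-MEM + 0.5% dialyzed FBS; overnight 37 °C; cpd 15-pt titration, 5 h 37 °C; CellTiter-Glo 30 min RT; luminescence read; normalised to TOAB and DMSO controls.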

A short description of assay [9]: qHTS assay to identify small molecule agonists of the AP-1 signaling pathway (AID 1159526; calls by dose curve).
In assay [10] the target is Retinoic acid receptor RXR-alpha (Homo sapiens) (UniProt P19793). The assay is described as follows: qHTS assay to identify small molecule agonists of the RXR signaling pathway (AID 1159527; calls by dose curve; note: nearly all actives have a fitted effect of over 35% in size). In a few lines:
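qHTS of the Tox21 10K library in GeneBLAzer RXR-alpha HEK 293T cells carrying a beta-lactamase reporter […]; 16 hr treatment, 9-cis retinoic acid as agonist control, FRET read-out.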

The nature of assay [11]: qHTS assay to identify small molecule agonists of the RXR signaling pathway - cell viability counter screen (AID 1159529). In a few lines:
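Cell viability is measured by CellTiter-Glo luminescence, 30 min at room temperature, in wells already read for beta-lactamase. Engineered HEK 293T cells (RXR-alpha-UAS-bla) are dosed 16 hr at 37 C. Tetraoctyl ammonium bromide serves as positive control.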

Assay [12] can be described thus: qHTS assay to identify small molecule antagonists of the retinoid acid receptor (RAR) signaling pathway - cell viability counter screen (AID 1159551). Note: nearly all actives have a fitted effect of over 35% in size. In a few lines: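 Retinol-stimulated (1 uM final) C3RL4 cells, compound 6 h, 37 C; readout CellTiter-Glo luminescence (ATP) after 30 min RT incubation.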
Assay [13] is described as follows: qHTS assay to identify small molecule antagonists of the retinoic acid receptor (RAR) signaling pathway (AID 1159552; note: nearly all actives have a fitted effect of over 50% in size). In a few lines: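 Quantitative HTS in C3RL4 RARE-luciferase reporter cells. Compounds were added with 1 uM (final) retinol; luminescence was read after 6 hr.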
The nature of assay [14]: qHTS assay to identify small molecule agonists of the retinoic acid receptor (RAR) signaling pathway (AID 1159553). Note: potency is the fitted concentration of half-maximal effect. In a few lines:
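Reporter readout comes from luciferase under RARE control in C3RL4 cells; compound exposure lasts 6 hr at 37 C in 5% CO2, and luminescence is recorded following a 30 min room-temperature incubation with reagent.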

A short description of assay [15]: qHTS assay to identify small molecule antagonists of the estrogen related receptor (ERR) signaling pathway - cell viability counter screen (AID 1224818).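 Note: series mostly up to about 46 µM; viability measured after 17.5 h of compound exposure.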 In a few lines:
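After a 6 h pre-incubation, ERR cells were dosed by pin tool with compounds, positive/negative controls or DMSO alone. Following 17.5 h at 37 C and 30 min with CellTiter-Fluor, fluorescence was recorded.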

Assay [16] in a line: qHTS assay to identify small molecule antagonists of the estrogen related receptor (ERR) signaling pathway (AID 1224819). In a few lines: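 Luminescence readout (One-Glo, 30 min, RT) of ERR cell line after 18 h compound exposure at 37 C; cells seeded 2,000/well, pre-incubated 6 h, compounds pinned from DMSO stocks.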
Assay [17] in a line: qHTS assay to identify small molecule agonists of the estrogen related receptor (ERR) signaling pathway (AID 1224820). In a few lines:
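Quantitative HTS of the LOPAC library used NTP ERR reporter cells treated 18 h at 37 C. Signal is luminescence after One-Glo addition and a 30 min room-temperature incubation.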

Assay [18] relates to estrogen-related receptor alpha (ERRalpha) with PGC-1alpha coactivator, human. Briefly: qHTS assay to identify small molecule antagonists of the estrogen related receptor signaling pathway with the pleiotropic PPARgamma coactivator (PGC) (AID 1224821; calls by dose curve). In a few lines: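 Quantitative HTS for antagonism: PGC/ERR cells received compounds after 6 h attachment and were incubated 18 h at 37 C, with luminescence (One-Glo) as the endpoint.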

A short description of assay [19]: qHTS assay to identify small molecule antagonists of the estrogen related receptor signaling pathway with the pleiotropic PPARgamma coactivator (PGC) cell viability counter screen (AID 1224822;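 note: series mostly up to about 46 µM; viability read after 17.5 h compound exposure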). In a few lines:
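PGC/ERR cells were plated at 2,000 per well and allowed 6 h to settle before compound addition. Following 17.5 h at 37 C, CellTiter-Fluor reagent was added and fluorescence was read 30 min later.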

Assay [20] in a line: qHTS assay to identify small molecule agonists of the estrogen related receptor signaling pathway with the pleiotropic PPARgamma coactivator (PGC) (AID 1224823). In a few lines: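 Cell-based luciferase assay in the NTP-supplied PGC/ERR line, 2,000 cells/well; 18 h compound exposure at 37 C, luminescence after One-Glo.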

The structures appear in SMILES notation. Records with an inconclusive call do not appear. Unmarked numbers belong to inactive results. Calls of active or inactive are those of the source. Unless noted, calls come from the whole dose curve; as a rule, active = well fitted curve in the direction sought with a large enough effect in the repeat runs; inconclusive = weak or mixed curves; inactive = no such curve, though single readings can be large; an effect the other way counts as inactive or inconclusive.

Retinoic acid receptor RXR-alpha (Homo sapiens), sequence (P19793 whole entry, looked up): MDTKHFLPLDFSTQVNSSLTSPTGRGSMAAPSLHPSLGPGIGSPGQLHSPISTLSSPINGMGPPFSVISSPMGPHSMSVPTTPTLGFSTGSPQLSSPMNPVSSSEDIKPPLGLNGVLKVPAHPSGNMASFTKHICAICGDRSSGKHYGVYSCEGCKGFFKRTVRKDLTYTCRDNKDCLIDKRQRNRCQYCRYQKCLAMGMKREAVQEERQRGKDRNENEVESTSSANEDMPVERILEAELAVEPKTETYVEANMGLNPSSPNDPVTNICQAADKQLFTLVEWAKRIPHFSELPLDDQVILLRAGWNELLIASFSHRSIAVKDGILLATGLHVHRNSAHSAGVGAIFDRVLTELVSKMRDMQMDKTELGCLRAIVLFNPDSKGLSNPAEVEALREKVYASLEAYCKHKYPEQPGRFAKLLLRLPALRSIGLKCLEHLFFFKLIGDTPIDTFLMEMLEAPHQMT

As to `Clc1nc(Cl)nc(Nc2ccccc2Cl)n1`, the Potency entry in [1], in [5], in assay [6], in [7], in assay [8] and in assay [10] was “inactive” in each case. Besides, the Potency result in assay [11], in [12], in assay [13] and in assay [14] was “inactive” each time. Further, the outcome in assay [2], in assay [3], in assay [4] and in assay [9] was inactive.

As for `COC1=CC(=O)O[C@@H](/C=C/c2ccccc2)C1`, the Potency entry in [1], in assay [5], in assay [6], in assay [7], in assay [8] and in [10] was “inactive” throughout. The Potency entry in [11], in assay [12] and in assay [13] was “inactive” in each case. Besides, the molecule was called inactive in assay [2], in assay [3], in assay [4] and in assay [9]. The Potency in [14] was 24.7 µM (active).

With `C=CCC1(C(C)CC)C(=O)NC(=O)NC1=O` (configuration not stated), the Potency entry in [1], in assay [5], in [6], in [7], in assay [8] and in assay [10] was “inactive” in each case. Besides, the Potency result in assay [11], in assay [12], in [13] and in assay [14] was “inactive” throughout. For the same molecule, the call in [2], in assay [3], in [4] and in assay [9] was inactive.

Turning to `CCCN1CCC[C@@H]2Cc3[nH]ncc3C[C@H]21`, the Potency result in assay [1], in assay [5], in assay [6], in assay [7], in assay [8] and in assay [10] was “inactive” throughout. The Potency result in assay [11], in assay [12], in assay [13] and in assay [14] was “inactive” each time. The call in assay [2], in [3], in assay [4], in [9], in [15] and in assay [16] was inactive. The molecule was called inactive in [17], in [18], in assay [19] and in [20].

Turning to `COC[C@@H](NC(C)=O)C(=O)NCc1ccccc1`, the Potency result in [1], in assay [5], in assay [6], in [7], in [8] and in assay [10] was “inactive” in each case. The Potency result in assay [11], in [12], in assay [13] and in [14] was “inactive” throughout. The call in assay [2], in [3], in [4] and in assay [9] was inactive.

For `COc1cccc([C@@]2(O)CCCC[C@@H]2CN(C)C)c1`, the Potency result in [1], in [5], in assay [6], in assay [7], in assay [8] and in [10] was “inactive” each time. In addition, the Potency entry in assay [11], in assay [12], in assay [13] and in assay [14] was “inactive” in each case. The result in assay [2], in assay [3], in assay [4] and in assay [9] was inactive.

In the case of `CCOP(=O)(CN(CCO)CCO)OCC`, the Potency entry in assay [1], in assay [5], in assay [6], in assay [7], in [8] and in assay [10] was “inactive” each time. Further, the Potency entry in [11], in assay [12], in assay [13] and in [14] was “inactive” in each case. For the same molecule, the result in assay [2], in assay [3], in [4] and in [9] was inactive.

Turning to `CCCC(C)C1(CC)C(=O)N=C(S)NC1=O` (configuration not stated), the Potency result in assay [1], in assay [5], in [6], in [7], in assay [8] and in assay [10] was “inactive” each time. Further, the Potency result in assay [11], in assay [12], in assay [13] and in [14] was “inactive” in each case. For the same molecule, the outcome in assay [2], in [3], in assay [4] and in assay [9] was inactive.

Regarding `CC(C)(N)Cc1ccc(Cl)cc1`, the Potency result in assay [1], in assay [5], in [6], in assay [7], in [8] and in assay [10] was “inactive” in each case. Also, the Potency entry in [11], in assay [12], in [13] and in [14] was “inactive” throughout. The call in [2], in assay [3], in assay [4] and in [9] was inactive.

Source of the values: PubChem BioAssay (Tox21).
